Records with an inconclusive call do not appear. A number with no mark means an inactive call. Calls of active or inactive are those of the source. Calls follow the shape of the dose curve; as a rule, active = well fitted antagonist curve with a large enough effect in the main read-out, with a control signal flat; inconclusive = small, poorly fitted or top-dose-only effect; inactive = no such curve, though single readings can be large or run the other way.

Chain of Neuropeptide S receptor (Homo sapiens) (Q6W5P4 whole entry, looked up): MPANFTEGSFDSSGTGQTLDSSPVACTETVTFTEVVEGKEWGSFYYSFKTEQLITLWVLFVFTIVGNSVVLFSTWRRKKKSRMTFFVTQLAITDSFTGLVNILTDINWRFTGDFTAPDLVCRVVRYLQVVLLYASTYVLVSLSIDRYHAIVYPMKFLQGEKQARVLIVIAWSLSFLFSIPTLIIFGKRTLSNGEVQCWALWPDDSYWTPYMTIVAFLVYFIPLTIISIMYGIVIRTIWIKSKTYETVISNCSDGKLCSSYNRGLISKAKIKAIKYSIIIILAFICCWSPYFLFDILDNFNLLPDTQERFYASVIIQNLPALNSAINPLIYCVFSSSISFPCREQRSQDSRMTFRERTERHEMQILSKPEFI

This assay addresses Neuropeptide S receptor (Homo sapiens) (UniProt Q6W5P4). Briefly: Confirmation Concentration-Response Assay for Antagonists of the Neuropeptide S Receptor: Calcium Signal Transduction. The following applies: CHO-NPSR cells, NPS-induced calcium flux, FDSS; series mostly up to 19.3 µM; activity change, negative = inhibition: at the top concentration. An excerpt:
NIH Chemical Genomics Center [NCGC] NIH Molecular Libraries Probe Production centers Network [MLPCN] MLPCN Grant: X01-DA026210-01 Assay Submitter (PI): Heilig, Markus Alexander NCGC Assay Overview: Neuropeptide S receptor (NPSR), previously known as GPR154, is a recently de-orphanized G protein coupled receptor. Its endogenous ligand is the 20 amino acids peptide Neuropeptide S (NPS). […] NPS and its receptor are found in various tissues. Specifically they are highly expressed in brain areas that have been implicated in modulation of arousal, stress and anxiety. Central administration of NPS in mice produces an unusual profile of activity by inducing wakefulness and arousal, while at the same time suppressing anxiety. Therefore, NPSR may represent a novel drug target for the treatment of sleep and anxiety disorders. To identify NPSR antagonists, we developed a cell-based assay with transfected NPS receptor. NPS can stimulate the production of cAMP as well as release intracellular calcium in Chinese hamster ovary cells stably expressing NPS receptor. This change in intracellular calcium can be detected using a calcium indicator dye on a calcium imaging plate reader system (FDSS).
NCGC Assay Protocol Summary: A Chinese hamster ovary (CHO) cell line stably expressing the NPS receptor (CHO-NPSR) was obtained from Dr. Heilig lab at NIAAA and maintained in F-12 Kaighn's media (Invitrogen, Carlsbad, CA, 21127) supplemented with 10 % FBS, 100 units/ml penicillin, 100 ug/ml streptomycin and 250 ug/ml geneticin at 37C, 5% CO2 in a humidified atmosphere. Before the assay, aliquots of cells were frozen and stored at -135C. The assay was performed on a FDSS-7000 kinetic plate reader in 1536-well format. For both agonist (1-220s) and antagonist (221-400s) phases, the maximums of kinetic fluorescence responses were converted separately into text files using the instrument's software data export utility. Data for agonist response were normalized to the controls for basal activity (DMSO only) and 100% activation (NPS). […] AC50 values were determined from concentration-response data modeled with the standard Hill equation. NPS 1536-well FDSS assay protocol: (1) Frozen CHO-NPSR cells were thaw, washed once with fresh media and resuspended in F-12 Kaighn's media supplemented with 10 % FBS, 100 units/ml penicillin and 100 ug/ml streptomycin. Cells were plated at 3 ul/well (1200 cells) to black, clear-bottom, tissue-culture treated 1536-well plates, and then cultured at 37C, 5 % CO2 for 16 to 30 hours. (2) Add 3 ul of calcium dye (from High Performance PBX Calcium Assay Kit, BD Biosciences). The calcium dye was prepared according to the manufactory's instruction. (3) Incubation at 37C, 5 % CO2 for 60 to 120 min. (4) Load plates to FDSS-7000. The following steps were performed on FDSS-7000. (5) Record fluorescent background (Ex 480 nm, Em 520-560 nm) for 10 s. (6) Add 23 nl/well of compound in DMSO solution. The final titration for each compound was between 0.6 nM and 46 uM. Record agonist response for 210 s. (7) Add 2 ul of stimulation reagent (1X HBSS buffer, 0.1% BSA, 60 nM NPS). Record antagonist response for 140 s. Keywords: MLSMR, MLPCN, NIH Roadmap, qHTS, NCGC, NPS, Neuropeptide S Antagonists
(In general: Calcium flux is commonly read through the fluorescence of an indicator in the cells.)
For `C=C(C=O)C[C@@H]1C[C@H](O)C2OC3C[C@]4(C)OC5/C=C\CC6OC7C(CC=CCC6OC5CCCC4OC3CC2O1)OC1CC2OC3CC(=O)OC3C[C@@H](C)C[C@@]2(C)OC1C[C@@H]7C` (stereo not given in full), the Potency is 0.501 µM (active). `CC(=O)Nc1cc([As](=O)(O)O)ccc1O`: the “activity change, negative = inhibition” value is 25.2%.

Regarding `CNc1ccc2oc(C[C@H]3O[C@@]4(CC[C@H]3C)O[C@H]([C@H](C)C(=O)c3ccc[nH]3)[C@H](C)C[C@H]4C)nc2c1C(=O)O`, the Potency is 0.0158 µM (active).

Turning to `Cc1cccc(N2C(=O)NC(=O)/C(=C\c3cnn(-c4ccccc4)c3)C2=O)c1`, the Potency was 10 µM (active).

`C=C1C(=O)O[C@@H]2C[C@@H](C)[C@@H]3C=CC(=O)[C@@]3(C)[C@@H](OC(=O)CC(=O)O[C@H]3[C@@H]4C(=C)C(=O)O[C@@H]4C[C@@H](C)[C@@H]4C=CC(=O)[C@]43C)[C@H]12`: the Potency is 0.0891 µM (active). The same measure, in the same setting: the same measure for `Cc1cc(C=C2C(=O)NC(=S)NC2=O)c(C)n1-c1ccc2c(c1)OCO2`: 12.6 µM (active); for `C=CCN1C(=O)/C(=C/c2cccs2)C(=O)NC1=S`: 11.2 µM (active). As to `C[C@H]1CCCC(=O)CCCCCc2cc(O)cc(O)c2C(=O)O1`, the “activity change, negative = inhibition” value was 10.8%. Consider `Cc1c(P(=S)(c2ccccc2)c2ccccc2)[n+]2ccccc2n1C`, for which the Potency is 0.2 µM (active). The same measure, in the same setting: the same measure for `CCOC(=O)c1c(-n2c(C)cc(C=C3C(=O)NC(=S)NC3=O)c2C)sc2c1CCCC2`: 2 µM (active).

(Values after PubChem BioAssay AID1489 (National Center for Advancing Translational Sciences (NCATS), 2009).)
